In PubChem BioAssay (NCATS):
Records with an inconclusive call do not appear. A number with no mark means an inactive call. Activity calls are given as the source filed them. Calls follow the shape of the dose curve; as a rule, active = well fitted curve in the direction sought with a large enough effect; inconclusive = small, poorly fitted or top-dose-only effect, or another doubt; inactive = no such curve, though single readings can be large; an effect the other way counts as inactive or inconclusive.

How the values were obtained:
[1] = P-glycoprotein substrates identified in KB-8-5-11 adenocarcinoma cell line, qHTS therapeutic library screen (AID 1346987); also: potency is read from the fitted curve at half-maximal effect; nearly all actives have a fitted effect of over 65% in size
Summary of the method: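 Compounds are pinned in dose-response onto KB-8-5-11 cells (500 cells/well, colchicine-free medium) and left 72 h at 37 degree C. CellTiter-Glo luminescence then yields AC50 values.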

[2] = Primary qHTS for inhibitors of nuclear receptor binding SET domain protein 2 (NSD2) in an isogenic RCH-ACV NSD2 p.E1099K mutant (9B) (AID 1645876); also: potency is read from the fitted curve at half-maximal effect; nearly all actives have a fitted effect of over 70% in size
[3] = target: Glutathione peroxidase 1 (Homo sapiens) (UniProt P07203); test: Primary qHTS Assay for Inhibitors of Recombinant Selenoprotein Glutathione Peroxidase 1 (GPX1) (AID 1845191); also: nearly all actives have a fitted effect of over 65% in size
Chain of Glutathione peroxidase 1 (Homo sapiens) (P07203 whole entry, looked up): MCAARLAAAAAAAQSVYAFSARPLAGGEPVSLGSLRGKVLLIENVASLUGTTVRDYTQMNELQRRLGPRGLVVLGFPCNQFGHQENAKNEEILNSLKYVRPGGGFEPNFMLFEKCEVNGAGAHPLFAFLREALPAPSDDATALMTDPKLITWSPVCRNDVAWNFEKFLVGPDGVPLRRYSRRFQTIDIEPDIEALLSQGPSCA
Summary of the method: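 NADPH consumption tracked by fluorescence at 340/450 nm between t=0 and t=15 min, room temperature. Final mix: 10 nM GPX1, 100 nM glutathione reductase, 1 mM GSH, 0.5 mM NADPH, 0.5 mM cumene hydroperoxide, 0.01% BSA; 30 min compound–enzyme preincubation.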

[4] = qHTS Assay for Identifying Gametocytocidal Compounds (AID 743244);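 also: % is scaled to controls: 0 for no effect and ±100 for the full control effect; actives lower the fluorescent signal which means gametocytes are killed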; conditions: P. falciparum 3D7 stage III-V gametocytes, alamarBlue, 72 h; max response: active compounds read low
Summary of the method: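 3D7 gametocytes, stages III–V, 20,000/well; cpd 72 h, 37 °C/5% CO2; + alamarBlue 24 h; fluor. Ex 525/Em 598.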

| SMILES | Potency [1] | Potency [2] | Potency [3] | max response [4] [%] |
| --- | --- | --- | --- | --- |
| CN(C)CC(=O)N1CCC[C@@H](n2nc(-c3ccc(Oc4ccccc4)cc3)c3c(N)ncnc32)C1 | 20.6 µM (active) | 1.64 µM (active) | inactive |  |
| CCCCCCC(=O)O[C@H]1CC[C@H]2[C@@H]3CCc4cc(O)ccc4[C@H]3CC[C@]12C | 7.31 µM (active) |  | inactive | -2.62 |
